Screening results deposited in PubChem by several laboratories.
NADH coupling: inhibitors of enzymes used to reach an NAD/NADH endpoint; coupled PK/LDH NADH assays, four targets; IC50, µM (highest dose often 10 µM), inactives show top-dose inhibition; actives 0.02% (n = 65,000); AID 774;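 active means single-dose screening hits from any of four coupled enzyme assays that gave an IC50 when retested across doses; inconclusive means no clear call, values can overlap the other calls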;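 further: the DPM-DC format reads NADH fluorescence rather than 340 nm absorbance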
M1 agonist: agonists of M1 muscarinic receptor | CHO-M1 cells, Fluo-4 calcium fluorescence, agonist mode; hits give high values | B-score at 10 µM | actives 3% (n = 64,000) | AID 626;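 active means fluorescence rise, raw or as B-score row- and column-corrected plate score, outside the 99.7% band of its plate's samples, either direction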
A340 absorber: compound absorbs light at 340 nm. compound absorbance at 340 nm, fold over control. fold change at 10 µM. 65,000 tested, under 10 active. AID 708;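 active means at 10 µM dose, initial 340 nm absorbance at least 2 fold that of control wells; inactive means change under 2 fold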;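 further: initial absorbance extrapolated from kinetic A340 decline of NADH oxidation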
M1 antagonist: M1 muscarinic receptor (rat) antagonism | AID 628 | CHO-M1 cells, Fluo-4 calcium, ACh EC80 antagonist mode; hits give low values | B-score at 10 µM | actives 3.4% (n = 64,000) | P08482;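 active means calcium fluorescence response, raw or row-and-column corrected B-score, differing from the plate sample mean either way at a set confidence level, mostly lower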
Htt clearance: mutant huntingtin protein clearance | HeLa Exon1htt(103Q)mCFP, aggregate imaging; zero = plate's median compound well | inhibition, % at 1.5 µM | actives 0.42% (n = 47,000);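 active means inhibition of aggregate fluorescence above about 70%, also judged a hit by eye on the cell image, limit read from the data, passing the limit was not always enough; inconclusive means no rule stated for this call; inactive means not judged a hit on image review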;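 further: cells exposed to compound for three days before fixation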
Fluor 339 460: intrinsic fluorescence of library compounds, ex339/em460 – biochemical, MLSMR library, data from DPM-DC assay, artefact control, profiling panel; fluorescence fold increase at 10 µM; compound autofluorescence, ex339/em460 nm, NADH buffer; hits give high values; 1 = no-compound wells, NADH background; actives 5.5% (n = 65,000);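 active means at 10 µM, mean starting fluorescence two-fold or more over control wells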;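 further: signal is the first read of a kinetic run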
M1 ag confirm: rat M1 muscarinic agonism, confirmation | shares compounds with M1 agonist | CHO-M1 cells, Fluo-4 calcium fluorescence, agonist mode; actives lie on both sides | fluorescence change (max-min) at 10 µM | actives 19% (n = 1,700);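 active means fluorescence change differs from the solvent-only DMSO control mean at a set confidence level in both duplicate runs; inconclusive means differs from solvent-only control mean in just one of two runs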;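 further: an EC20 dose of acetylcholine follows compound addition during the same imaging run; raw fluorescence intensity difference in instrument units with no normalization to controls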
M4 agonist ctr: activates rat M4 receptor in counter-screen for M1 agonists | fluorescence change (max-min) at 10 µM | CHO M4/Gqi5 cells, Fluo-4 calcium fluorescence, agonist mode; actives lie on both sides | shares compounds with M1 agonist | actives 9% (n = 1,700) | AID 1741;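 active means fluorescence change differing from the plate's solvent-only control wells at 99.7% confidence in both duplicates, whether higher or lower; inconclusive means differs from solvent controls in only one of two duplicates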
Target sequence (P08485 whole entry, looked up): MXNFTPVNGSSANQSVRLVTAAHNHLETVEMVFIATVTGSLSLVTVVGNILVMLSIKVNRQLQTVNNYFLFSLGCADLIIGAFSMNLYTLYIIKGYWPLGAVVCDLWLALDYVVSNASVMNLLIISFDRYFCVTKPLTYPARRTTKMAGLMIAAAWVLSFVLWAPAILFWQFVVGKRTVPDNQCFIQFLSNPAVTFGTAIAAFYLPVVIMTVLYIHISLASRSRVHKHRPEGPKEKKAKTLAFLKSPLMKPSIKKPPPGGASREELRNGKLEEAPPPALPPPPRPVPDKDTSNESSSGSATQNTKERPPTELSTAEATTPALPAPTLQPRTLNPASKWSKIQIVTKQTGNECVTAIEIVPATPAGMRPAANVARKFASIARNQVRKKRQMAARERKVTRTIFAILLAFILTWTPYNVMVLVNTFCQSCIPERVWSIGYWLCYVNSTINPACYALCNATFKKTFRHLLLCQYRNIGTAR
The depositor's hits bear a star; ? = inconclusive; . = no result shown. Rows were chosen to be rich in hits. Some 9.3% of all compounds tested hit in one or more screens of this group.

SMILES	NADH coupling	M1 agonist	A340 absorber	M1 antagonist	Htt clearance	Fluor 339 460	M1 ag confirm	M4 agonist ctr
CC(C)Cn1cc(C(=O)NC2CCN(Cc3ccccc3)CC2)c2c3ccccc3n(C)c2c1=O	.	.	.	.	-28	.	.	.
O=C(OCC(=O)N1CCN(C(=O)c2ccco2)CC1)c1cc(-c2ccc(F)cc2)nc2ccccc12	11%	11*	1.1	-1.2	-1	2.1*	82*	20
COc1nc(C)ccc1-c1noc(-c2ccco2)n1	8%	.	1	.	-3	1.1	.	.
CC(C)(C)c1ccc(-c2conc2N)cc1	4%	0.69	1.1	0.57	.	1.1	.	.
COC(=O)c1ccc(CSc2nc(C)nc3sc(C)c(C)c23)o1	7%	-0.099	1.1	-0.067	.	1.1	.	.
CCCc1nc(SCc2cccnc2)c2c(=O)n(C)c(=O)n(C)c2n1	3%	2.6*	1	-1*	-4	1.1	-25*	-81*
O=c1c(-c2ccccc2)[n+]([O-])c2ccccc2n1O	4%	9.3*	1	-0.17	.	1.2	42	5.1
CCCC(=O)NC(C)c1nc2ccccc2n1C (configuration not stated)	2%	1.9	1	-0.91	.	1	.	.
CCOC(=O)c1ccc(Nc2nnc(C(C)(C)C)c(=O)[nH]2)cc1	6%	3.5*	1.1	-0.42	-37	1.1	-17	-1.1
O=C(NCC(=O)N(Cc1ccccc1)C(C(=O)NC1CCCC1)c1ccco1)c1ccco1 (configuration not stated)	3%	9.4*	1	-1.5	9	1.1	-12	-57
N=c1oc2c3c4c(cc2cc1C(=O)Nc1ccccc1)CCCN4CCC3	1%	221*	1.1	-15*	63	1.6	3358*	2806*
Clc1ccc2[nH]c3c(NCC4CCCO4)ncnc3c2c1 (configuration not stated)	9%	7.7*	1.1	-2.3	.	2.5*	1	-29
COc1ccc2c(c1)[nH]c1c(=O)n(CCN3CCCC3)cnc12	7%	2.2*	1.1	0.14	.	0.91	?	-44
N#Cc1c(N)c(C(=O)c2ccc(Br)cc2)n2c1CCC2	10%	-0.56	1.1	-0.0091	.	1.1	.	.
O=C1CC(=O)N(Cc2ccco2)C(=O)N1	8%	3*	1	0.41	.	1.1	?	-58
O=c1c2cnn(-c3ccccc3)c2nc(-c2cccs2)n1-c1ccc(Br)cc1	.	.	.	.	-28	.	.	.
Cc1c(C(=O)NCCC2=CCCCC2)oc2ccc(S(=O)(=O)N3CCOCC3)cc12	0%	15*	1	-2.9*	3	1.1	?	-54
CC(=O)C1=C(O)C(=O)N(c2nccs2)C1c1ccccc1 (configuration not stated)	.	.	.	.	-55	.	.	.
CCCS(=O)(=O)n1nc(-c2ccc(OC)cc2OC)cc1N	2%	0.17	1.1	0.11	.	1.1	.	.
Clc1ccc(-n2nnnc2-c2ccccc2)cc1	5%	3.3*	1	-0.45	.	1.1	-26*	-49
COc1ccc2oc(-c3ccccc3)c(C(=O)N3CCOCC3)c2c1	8%	4*	1	-0.00046	32	2.1*	-24	-32
CCOC(=O)Cc1cc(=O)n2[nH]c(-c3ccc(C)cc3)cc2n1	.	.	.	.	-44	.	.	.
COc1ccc(-c2nc(SCC(=O)NCc3ccco3)c(-c3ccccc3)[nH]2)cc1OC	9%	5.8*	1.1	0.56	.	1.2	-11	-4.2
COC(=O)c1c(=O)n(O)c2ccc(OC)cc2[n+]1[O-]	4%	19*	1.1	-0.65	.	1.1	117*	96*
CC(=O)C(=Nc1ccccc1Cl)NNc1ccc(Cl)cc1	.	.	.	.	51	.	.	.
